From PubChem BioAssay AID837 (The Scripps Research Institute Molecular Screening Center, 2007)
Active and inactive are the calls of the source.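 Rule for the calls: active = relative FRET score above 0.01, or acceptor fluorescence over 30% below the sample-well median; inactive = the rest.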

molecular target: Protein Rev (Human immunodeficiency virus type 1 group M subtype B (isolate WMJ22)) (UniProt P05866); test: disruptors of Rev peptide-RRE RNA complex – biochemical, FRET, acceptor and relative FRET calls, confirmation (AID 837); details: Fl-Rev peptide / Cy5-RRE RNA FRET, 1536-well; at 8 µM;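 note: relative FRET combines rise in Cy5 acceptor with fall in fluorescein donor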
Sequence (P05866 whole entry, looked up): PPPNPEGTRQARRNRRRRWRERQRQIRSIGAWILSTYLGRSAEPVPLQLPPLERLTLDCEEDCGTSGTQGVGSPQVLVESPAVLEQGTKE

Row | Compound | outcome
1 | CCOc1cc(-c2ccc(N)c(OCC)c2)ccc1N | active; fluoresces like the donor
2 | COc1ccc(CSc2nnc(C)n2N)cc1 | inactive
3 | CCCCCCCCOc1ccc(C2OC34CCCCC3C(C#N)(C#N)C2(C#N)C(=N)O4)cc1 (stereo not given) | inactive
4 | Nc1nc(Nc2ccccc2)nc2ccccc12 | inactive
5 | CC[n+]1c(/C=C/Nc2ccccc2)oc2ccccc21 | active; fluoresces like the donor
6 | c1ccc(COc2ccc(OCCCCN3CCCCC3)cc2)cc1 | inactive
7 | N=c1n(CCO)c2ccccc2n1CCOc1ccccc1 | inactive
8 | CCOc1ccc(C(O)Cn2c(=N)n(CCN3CCCCC3)c3ccccc32)cc1 (stereo not given) | inactive
9 | COc1ccc(CCn2c(=N)c(C(=O)NCc3ccco3)cc3c(=O)n4cccc(C)c4nc32)cc1 | inactive
10 | CCN(CC)CCOCCOc1cc(C)c(Cl)c(C)c1 | inactive
11 | COc1ccc(/C=C/c2cc(-c3ccc(C)cc3)o[n+]2C)cc1 | active
12 | Cc1ccc(C(=O)NNC(=O)CSc2nnc3c(n2)[nH]c2ccc(F)cc23)cc1 | active; quenches the donor
13 | CCN(N=Nc1cccc([N+](=O)[O-])c1)c1cccc([N+](=O)[O-])c1 | inactive
14 | N=c1n(Cc2ccccc2)c2ccccc2n1CC(O)c1ccco1 (stereo not given) | inactive
15 | CCOC(=O)Cn1c(=N)n(CCOc2ccc(OC)cc2)c2ccccc21 | inactive
16 | COC(=O)c1scc(C)c1N/N=C(\C)c1ccc(F)cc1F | inactive
17 | CCCCOc1ccc(NC2=NC3(CCCCC3)N=C(N)N2)cc1 | inactive
18 | COc1cccc(OC)c1-c1nn2c(-c3cc(-c4ccccc4)n[nH]3)nnc2s1 | active
19 | NCCCCCc1nnc(SCc2ccccc2Cl)o1 | inactive
20 | OC(COc1ccc(C2C=CCC2)cc1)CN1CCCCC1 (stereo not given) | inactive

Row | Compound | outcome
21 | CCOc1ccc2nc3ccc4[nH]onc4c3c2c1 | inactive
22 | C=CCn1c(=O)c(C(=O)NCCNCC)c(O)c2ccccc21 | inactive
23 | Nc1nc(Nc2ccc(Cl)cc2)nc2ccccc12 | active
24 | C[n+]1c2n(c3ccccc31)N=C(c1ccc(Br)cc1)CS2 | inactive
25 | CN(C)CCNCc1ccccc1OC1CCCC1 | inactive
26 | CN1CCc2c(sc3c2C(=O)NC(c2cn(Cc4ccccc4)c4ccccc24)N3)C1 (stereo not given) | inactive
27 | O=c1[nH]c(Nc2ccc(F)cc2)cc2ccccc12 | inactive
28 | OC(CN1C2=NCCCN2c2ccccc21)c1ccc(Br)cc1 (stereo not given) | inactive
29 | CCCN(N=Nc1cccc([N+](=O)[O-])c1)c1cccc([N+](=O)[O-])c1 | inactive
30 | COc1ccccc1NC1=NC(c2ccc(Cl)cc2)N=C(N)N1 (stereo not given) | active
31 | O=C(NCCCO)Nc1ccc2nc(-c3ccco3)c(-c3ccco3)nc2c1 | inactive
32 | CN1CCN(Cc2cccc(Oc3ccc(Cl)cc3)c2)CC1 | inactive
33 | Cc1cc(Cl)c(OCCCNCc2ccccc2)c(Br)c1 | inactive
34 | COc1cccc(-c2cc(C(F)(F)F)nc(N3CCC(C)CC3)n2)c1 | inactive
35 | CCN(CC)CCCOc1ccc(C)cc1Br | inactive
36 | COc1ccc(C2N=C(N)N=C(N)N2c2ccc(C)cc2)cc1 (stereo not given) | active
37 | CC12Cc3ccc4ccccc4c3C=C1C[N+](C)(C)C2 (stereo not given) | inactive
38 | OC(COCCC12CC3CC(CC(C3)C1)C2)CN1CCCCC1 (stereo not given) | inactive
39 | N=c1c2c(n(Cc3ccc(F)cc3)c3c1CCC3)CCC2 | inactive
40 | CC1CC(c2ccccc2)n2nc(NC(=O)c3cccs3)nc2N1 (stereo not given) | inactive
